# The supplement of paper PMC6522484
# ± gives the standard deviation of the averaged measurements.
# Assays:
# DLD1 [1] = assay: cell viability (CellTiter-Glo) relative to plate median (fraction of plate median); higher = more viable cells; details: 5 µM; treatment time 24 h; reporter: 7TFP
# In short: (§1)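 Values are well luminescence normalised to the plate median, from either a firefly luciferase or a CellTiterGlo readout on parallel plates. The cells, colorectal cancer lines stably transduced with lentiviral 7TFP or TCF4/Wnt firefly luciferase reporters, were treated with library compounds at a final 5 µM for 24 h. The mean of two independent replicates is listed.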
# HCT116 [2] = assay: as above; details: 5 µM; treatment time 24 h; reporter: TCF4/Wnt
# In short: as §1
# SW480 [3] = assay: as above; details: 5 µM; treatment time 24 h; reporter: 7TFP
# In short: as §1
# DLD1 [4] = assay: TCF/Wnt firefly luciferase reporter signal relative to plate median (fraction of plate median); higher = higher Wnt reporter signal; details: 5 µM; treatment time 24 h; reporter: 7TFP
# In short: as §1
# SW480 [5] = assay: as above; details: 5 µM; treatment time 24 h; reporter: 7TFP
# In short: as §1
# DLD1 [6] = assay: cell viability (CellTiter-Glo) relative to plate median (fraction of plate median); higher = more viable cells; details: 10 µM, treatment time 24 h
# In short: (§2)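 Colorectal cancer cell lines stably transduced with lentiviral TCF/Wnt firefly luciferase reporters (7TFP or TCF4/Wnt) were seeded in 384-well plates. 24 h later they received kinase inhibitor library compounds at a final 10 µM for 24 h. Parallel plates were read for firefly luciferase or CellTiterGlo luminescence on a Tecan F500 reader. Each well's signal was normalised to the plate median (webcellHTS2, additive, no log transformation), and the mean of two independent replicates is reported.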
# HCT116 [7] = assay: as above; details: 10 µM; treatment time 24 h; reporter: TCF4/Wnt
# In short: as §2
# SW480 [8] = assay: as above; details: 10 µM; treatment time 24 h; reporter: 7TFP
# In short: as §2
# DLD1 [9] = assay: TCF/Wnt firefly luciferase reporter signal relative to plate median (fraction of plate median); higher = higher Wnt reporter signal; details: 10 µM, treatment time 24 h
# In short: as §2
# HCT116 [10] = assay: as above; details: 10 µM; treatment time 24 h; reporter: TCF4/Wnt
# In short: as §2
# SW480 [11] = assay: as above; details: 10 µM; treatment time 24 h; reporter: 7TFP
# In short: as §2
compound,measurement,setting,value
COc1cc(-c2coc3cc(OC)c(OC)c(OC)c3c2=O)cc(OC)c1OC,cell viability,DLD1 [1],1.04 ± 0.08
same,cell viability,HCT116 [2],1.18 ± 0.14
same,cell viability,SW480 [3],1.07 ± 0.064
same,TCF/Wnt firefly luciferase reporter signal,DLD1 [4],1.05 ± 0.1
same,TCF/Wnt firefly luciferase reporter signal,SW480 [5],1.1 ± 0.028
Nc1cc(C(F)(F)F)c(-c2cc(N3CCOCC3)nc(N3CCOCC3)n2)cn1,cell viability,DLD1 [6]; reporter: 7TFP,0.777 ± 0.073
same,cell viability,DLD1 [6]; reporter: TCF4/Wnt,0.9145 ± 0.0078
same,cell viability,HCT116 [7],0.56 ± 0.069
same,cell viability,SW480 [8],1.105 ± 0.0071
same,TCF/Wnt firefly luciferase reporter signal,DLD1 [9]; reporter: 7TFP,0.383 ± 0.085
same,TCF/Wnt firefly luciferase reporter signal,DLD1 [9]; reporter: TCF4/Wnt,0.75 ± 0.071
same,TCF/Wnt firefly luciferase reporter signal,HCT116 [10],0.502 ± 0.057
same,TCF/Wnt firefly luciferase reporter signal,SW480 [11],0.704 ± 0.036
CCn1cc(C(=O)O)c(=O)c2cc(F)c(N3CCNCC3)nc21,cell viability,DLD1 [1],1.05 ± 0.064
same,cell viability,HCT116 [2],0.98 ± 0.071
same,cell viability,SW480 [3],1.05 ± 0.083
same,TCF/Wnt firefly luciferase reporter signal,DLD1 [4],1.065 ± 0.0071
same,TCF/Wnt firefly luciferase reporter signal,SW480 [5],1.04 ± 0.028
CC(=O)N[C@@H](CS)C(=O)O,cell viability,DLD1 [1],0.994 ± 0.037
same,cell viability,HCT116 [2],0.988 ± 0.12
same,cell viability,SW480 [3],0.993 ± 0.0042
same,TCF/Wnt firefly luciferase reporter signal,DLD1 [4],1.1 ± 0.14
same,TCF/Wnt firefly luciferase reporter signal,SW480 [5],1.07 ± 0.16
COc1cccc(-c2cc(=O)c3ccccc3o2)c1N,cell viability,DLD1 [6]; reporter: 7TFP,1.24 ± 0.085
same,cell viability,DLD1 [6]; reporter: TCF4/Wnt,1.025 ± 0.0071
same,cell viability,HCT116 [7],1.19 ± 0.071
same,cell viability,SW480 [8],1 ± 0.023
same,TCF/Wnt firefly luciferase reporter signal,DLD1 [9]; reporter: 7TFP,1.71 ± 0.2
same,TCF/Wnt firefly luciferase reporter signal,DLD1 [9]; reporter: TCF4/Wnt,1.62 ± 0.53
same,TCF/Wnt firefly luciferase reporter signal,HCT116 [10],1.25 ± 1
same,TCF/Wnt firefly luciferase reporter signal,SW480 [11],1.27 ± 0.65
Cn1cc(-c2ccc3nnc(C(F)(F)c4ccc5ncccc5c4)n3n2)cn1,cell viability,DLD1 [6]; reporter: 7TFP,1.14 ± 0.13
same,cell viability,DLD1 [6]; reporter: TCF4/Wnt,0.972 ± 0.11
same,cell viability,HCT116 [7],1.16 ± 0.05
same,cell viability,SW480 [8],0.846 ± 0.059
same,TCF/Wnt firefly luciferase reporter signal,DLD1 [9]; reporter: 7TFP,1.35 ± 0.05
same,TCF/Wnt firefly luciferase reporter signal,DLD1 [9]; reporter: TCF4/Wnt,1.4 ± 0.32
same,TCF/Wnt firefly luciferase reporter signal,HCT116 [10],1.25 ± 0.43
same,TCF/Wnt firefly luciferase reporter signal,SW480 [11],1.06 ± 0.064
CC[C@H]1OC(=O)C[C@@H](O)[C@H](C)[C@@H](O[C@@H]2O[C@H](C)[C@@H](O)[C@H](N(C)C)[C@H]2O)[C@@H](CCN2C[C@H](C)C[C@H](C)C2)C[C@@H](C)C(=O)/C=C/C(C)=C/[C@@H]1CO[C@@H]1O[C@H](C)[C@@H](O)[C@@H](OC)[C@H]1OC,cell viability,DLD1 [1],0.981 ± 0.041
same,cell viability,HCT116 [2],1.1 ± 0.05
same,cell viability,SW480 [3],0.972 ± 0.021
same,TCF/Wnt firefly luciferase reporter signal,DLD1 [4],1.02 ± 0.077
same,TCF/Wnt firefly luciferase reporter signal,SW480 [5],1.09 ± 0.064
NC(=O)c1ccccc1O,cell viability,DLD1 [1],1.07 ± 0.014
same,cell viability,HCT116 [2],0.991 ± 0.056
same,cell viability,SW480 [3],0.972 ± 0.014
same,TCF/Wnt firefly luciferase reporter signal,DLD1 [4],0.993 ± 0.096
same,TCF/Wnt firefly luciferase reporter signal,SW480 [5],0.81 ± 0.12
CC(=O)Nc1cccc(-n2c(=O)n(C3CC3)c(=O)c3c(Nc4ccc(I)cc4F)n(C)c(=O)c(C)c32)c1,cell viability,DLD1 [6]; reporter: 7TFP,1.33 ± 0.057
same,cell viability,DLD1 [6]; reporter: TCF4/Wnt,1.29 ± 0.13
same,cell viability,HCT116 [7],0.9995 ± 0.00071
same,cell viability,SW480 [8],1.19 ± 0.042
same,TCF/Wnt firefly luciferase reporter signal,DLD1 [9]; reporter: 7TFP,1.09 ± 0.52
same,TCF/Wnt firefly luciferase reporter signal,DLD1 [9]; reporter: TCF4/Wnt,1.39 ± 0.54
same,TCF/Wnt firefly luciferase reporter signal,HCT116 [10],1.32 ± 0.58
same,TCF/Wnt firefly luciferase reporter signal,SW480 [11],2.02 ± 0.042
CC(C)C[C@@H]1NC(=O)CNC1=O [Cyclo(leucylglycyl)],cell viability,DLD1 [1],0.991 ± 0.042
same,cell viability,HCT116 [2],1.05 ± 0.057
same,cell viability,SW480 [3],0.949 ± 0.072
same,TCF/Wnt firefly luciferase reporter signal,DLD1 [4],0.956 ± 0.028
same,TCF/Wnt firefly luciferase reporter signal,SW480 [5],0.935 ± 0.044
O=C(O[C@@H]1Cc2c(O)cc(O)cc2O[C@@H]1c1ccc(O)c(O)c1)c1cc(O)c(O)c(O)c1,cell viability,DLD1 [1],0.946 ± 0.061
same,cell viability,HCT116 [2],0.805 ± 0.24
same,cell viability,SW480 [3],1.04 ± 0.1
same,TCF/Wnt firefly luciferase reporter signal,DLD1 [4],1.03 ± 0.11
same,TCF/Wnt firefly luciferase reporter signal,SW480 [5],1.08 ± 0.021
COC(=O)[C@@H]1OC(=O)C2OC23[C@@]1(C)CCC1[C@@]2(C)CCC(=O)C(C)(C)C2C[C@@H](OC(C)=O)[C@]13C (stereo not given in full),cell viability,DLD1 [1],0.993 ± 0.011
same,cell viability,HCT116 [2],1.07 ± 0.078
same,cell viability,SW480 [3],1.01 ± 0.017
same,TCF/Wnt firefly luciferase reporter signal,DLD1 [4],0.86 ± 0.037
same,TCF/Wnt firefly luciferase reporter signal,SW480 [5],1.03 ± 0.046
CCN(CC)CCNC(=O)c1c(C)[nH]c(/C=C2\C(=O)Nc3ccc(F)cc32)c1C [Sunitinib Malate (Sutent)],cell viability,DLD1 [6]; reporter: 7TFP,0.867 ± 0.1
same,cell viability,DLD1 [6]; reporter: TCF4/Wnt,0.9685 ± 0.0035
same,cell viability,HCT116 [7],0.659 ± 0.31
same,cell viability,SW480 [8],1.02 ± 0.15
same,TCF/Wnt firefly luciferase reporter signal,DLD1 [9]; reporter: 7TFP,0.939 ± 0.051
same,TCF/Wnt firefly luciferase reporter signal,DLD1 [9]; reporter: TCF4/Wnt,0.87 ± 0.18
same,TCF/Wnt firefly luciferase reporter signal,HCT116 [10],0.605 ± 0.33
same,TCF/Wnt firefly luciferase reporter signal,SW480 [11],1.14 ± 0.21
